# ALOX15B inhib: blocks human 15-lipoxygenase 2 activity; O15296; purified 15hLO-2, xylenol orange hydroperoxide absorbance; Potency, µM (doses to about 57.1 µM), without a hit: top-dose activity change, negative = inhibition, usual class: inhibitors; 110,000 tested, 0.56% active; further: nearly all actives have a fitted effect of over 60% in size
#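 Purified human 15hLO-2 (50 nM) preincubated 15 min with compound, then 45 uM arachidonic acid for 90 min at RT in 25 mM Hepes pH 7.5, 0.01% Triton X-100. Hydroperoxide detected by Fe-xylenol orange; 573/405 nm absorbance ratio.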
# ALOX12 inhib: blocks human 12-lipoxygenase activity; AID 1452; 150,000 tested, 0.12% active; P18054; Potency, µM (highest dose often 57.1 µM), inactives show at the top dose activity change, negative = inhibition, actives largely listed as inhibitors; purified 12-hLO, xylenol orange hydroperoxide absorbance; further: nearly all actives have a fitted effect of over 55% in size
# Target sequence (P18054 whole entry, looked up): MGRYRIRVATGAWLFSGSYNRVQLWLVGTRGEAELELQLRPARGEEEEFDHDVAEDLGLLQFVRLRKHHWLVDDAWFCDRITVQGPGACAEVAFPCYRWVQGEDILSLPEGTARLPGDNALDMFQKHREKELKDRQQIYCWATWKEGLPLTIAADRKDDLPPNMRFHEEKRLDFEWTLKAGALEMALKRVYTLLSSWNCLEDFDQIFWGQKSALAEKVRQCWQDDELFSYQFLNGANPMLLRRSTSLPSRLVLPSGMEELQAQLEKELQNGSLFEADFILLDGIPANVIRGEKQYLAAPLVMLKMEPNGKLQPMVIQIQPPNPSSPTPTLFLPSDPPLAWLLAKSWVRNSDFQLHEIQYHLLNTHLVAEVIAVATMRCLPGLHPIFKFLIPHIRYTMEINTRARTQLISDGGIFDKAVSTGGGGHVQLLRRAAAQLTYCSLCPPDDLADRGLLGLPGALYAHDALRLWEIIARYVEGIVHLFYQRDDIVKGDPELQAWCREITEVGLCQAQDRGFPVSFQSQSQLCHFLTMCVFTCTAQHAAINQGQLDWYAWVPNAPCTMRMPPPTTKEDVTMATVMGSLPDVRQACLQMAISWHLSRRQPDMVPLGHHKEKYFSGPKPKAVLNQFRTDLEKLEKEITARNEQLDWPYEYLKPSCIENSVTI
#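 Purified human 12hLO (150 nM final) was preincubated with compounds for 15 min at room temperature in 25 mM Hepes pH 7.0, 0.01% Triton X-100, then reacted with 40 uM arachidonic acid for 30 min. Hydroperoxide was detected with ferrous iron/xylenol orange.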
# Starred values were filed as active, the others as inactive; ? = inconclusive; · = not tested or not shown; ! = not active in a repeat; [ ] = another dose, or the depositor's remark. The full list was thinned out, with hits kept by preference. The call rests on the fitted dose curve; in most records, active means well fitted curve in the direction sought with a large enough effect; inconclusive means small, poorly fitted or top-dose-only effect, or another doubt; inactive means no such curve, though single readings can be large; an effect the other way counts as inactive or inconclusive. On the % scale 0 is the no-effect control and ±100 the full control effect; potency means the concentration at half of the fitted maximal effect.
SMILES,ALOX15B inhib,ALOX12 inhib
CC1(C)CC(Nc2ccc(Nc3ccccc3)cc2)CC(C)(C)N1,3.98µM*,?
COc1ccccc1-c1cc(Nc2ccn[nH]2)ncn1,-4.9%,·
O=C(NC(=S)Nc1ccccc1N1CCCC1)c1ccc(-c2cccc([N+](=O)[O-])c2)o1,7.94µM*,?
COc1cc(N2CCCC2)c(OC)cc1/C=C(/C#N)c1cccc(F)c1,?,-19.5%
CC(C)N=c1scc(-c2ccco2)n1/N=C/c1ccc(O)c(O)c1,12.6µM*,?
CCOC(=O)c1ccc(N2CSC3=C(C#N)C(c4ccc(OC)cc4OC)CC(=O)N3C2)cc1 (stereo not given),-12.8%,?
CC(C)/C(=N/[N+](C)(C)C)c1ccccc1,-8.5%[11.4 µM],6.1%[11.4 µM]
NCCOB(c1ccccc1)c1ccccc1,20µM*,?
CCOc1ccc(C(=O)NC(=S)NC2CCCC2)cc1[N+](=O)[O-],·,28.2µM*
COC(=O)CN1C(=O)S/C(=C/c2ccc(N3CCCCC3)o2)C1=O,12.6µM*,-7.3%
Cc1ccc(C(=O)NC(=S)Nc2ccc(Oc3ccc(Cl)cc3)cc2)cc1,12.6µM*,-7.6%
C[C@H](N)C1CCC(C(=O)Nc2ccncc2)CC1 (stereo not given in full),8.8%,1.5%
O=C(c1ccc(-n2c(=O)c(=O)[nH]c3ccccc32)cc1)N1CCCN(Cc2ccccc2)CC1,·,-0.2%
CCCSC1=N/C(=C\C=C\c2ccco2)C(=O)S1,25.1µM*,?
CC(=O)c1ccc(N2CCN(C(=O)c3cc(-c4ccc5c(c4)OCO5)nc4ccccc34)CC2)cc1,-15.8%,-10.5%
S=C(NCCc1ccccc1)NCCc1ccccc1,·,-16.1%
Cc1ccccc1NC(=S)NCCc1c[nH]c2ccccc12,·,-25.2%
COc1ccc(OC)c(C2CC(=O)N3CN(c4cccc(Cl)c4C)CSC3=C2C#N)c1 (stereo not given),10µM*,?
COc1cc(C)ccc1OCCOc1c(Cl)cc(Cl)cc1Cl,13.9%,-9.2%
O=C(NC(=S)Nc1ccccc1N1CCCCC1)c1ccc(-c2cccc([N+](=O)[O-])c2)o1,25.1µM*,-2.9%
CCCSC1=N/C(=C\c2ccsc2)C(=O)S1,-21.1%,-13.1%
CC1(C)CC(NC(=O)c2ccccc2Cl)CC(C)(C)N1,7.3%,-4.7%
Oc1ccc(/C=N/n2c(-c3ccco3)csc2=Nc2cccnc2)c(O)c1,·,1.7%
N#C/C(=C/c1ccc(N2CCOCC2)o1)c1nc2ccccc2[nH]1,·,-5.2%
COc1ccc(-n2nc3ccccc3n2)cc1,-7.5%,-7.4%
SMILES,ALOX15B inhib,ALOX12 inhib
COC(=O)C1=C(C(=O)OC)[C@@H]2Nc3ccccc3[C@@]23C[C@@H](C(=O)OC)N(S(=O)(=O)c2ccc(C)cc2)C3=N1,·,-3.6%[11.4 µM]
Nc1ncnc2c1ncn2[C@@H]1O[C@@H](C(=O)NC2CC2)[C@H](O)[C@@H]1O,2.4%,-2.5%
CCCCC/C=C\C[C@H](O)/C=C\c1cccc(C[C@H](O)CCCCO)n1,-18.9%,-16.4%
O=C(O)[C@H](/C=C\c1ccccc1)c1ccccc1,-6.3%[11.4 µM],-3.4%[11.4 µM]
COc1ccc2c(c1)CN([C@H](C)[C@@H]1CC[C@@H]3[C@H]4CC[C@H]5C[C@@H](O)CC[C@@]5(C)[C@H]4CC[C@]31C)CO2,-14.5%[11.4 µM],1.2%[11.4 µM]
O=C(O)c1ccc(N2CCCCC2)cc1,4.7%,-3.3%
Nc1ccc(N2CCCCCC2)cc1,12.6µM*,-25.7%
CCOC(=O)C1=C(O)c2ccccc2C(=O)/C1=C\c1ccc(CC)cc1,10µM*,?
C/C(=N/Nc1ccc2ccccc2n1)c1ccccc1O,11.2%[11.4 µM],-0.9%[11.4 µM]
CCCN=C(C)C1=C(O)c2ccccc2C1=O,·,0.4%
Cc1c(C(=O)NC(=S)Nc2ccccc2N2CCCC2)cccc1[N+](=O)[O-],·,-5.2%
Cc1cc(C)cc(C(=O)NC(=S)Nc2ccc3c(c2)OCCO3)c1,·,-4.0%
Cc1ccc(C2C(C#N)=C(N)SC(N)=C2C#N)c(C)c1,12.6µM*,?
N.N.N.N.N.N.N.N.N.N.N.N.N.N.O.O.[Ru].[Ru].[Ru],-4.4%,-13.4%
CC1(C)CCC(=O)N[C@H]1CC(=O)C[C@H]1NC(=O)CCC1(C)C,-10.9%[11.4 µM],-0.7%[11.4 µM]
C[C@H](O)[C@H](O)[C@@H]1CNc2nc(N)[nH]c(=O)c2N1,-15.8%,-7.4%
CN=c1nc(-c2ccccc2)n(-c2ccccc2)s1,1µM*,?
N#C/C(=C/c1ccc(N2CCCCCC2)o1)c1cccc(F)c1,7.94µM*,?
COc1ccc(Br)cc1C1CC(=O)N2CN(Cc3ccccc3)CSC2=C1C#N (stereo not given),?,-29.9%
C/C(=N\Nc1nc(-c2ccccc2)cs1)c1cccs1,·,-4.1%
O=C(NCCCc1ccccc1)c1cccs1,-5.4%,2.6%
N#C/C(=C\c1ccc(N2CCOCC2)cc1)c1ccccc1,·,-2.8%
C[C@@H](COc1ccc(/C=C\c2ccccc2)cc1)[N+](C)(C)C,-7.1%,-6.0%
Cc1ccc(NCc2ccccc2OCc2ccccc2F)cc1,4.8%,-7.4%
CN(C)CCCNC(=O)c1ccc(Cc2nc3ccccc3[nH]2)cc1,·,-0.9%
SMILES,ALOX15B inhib,ALOX12 inhib
O=C(O)[C@H]1CCCC[C@@H]1c1c2ccc(=O)c(O)c-2oc2c(O)c(O)ccc12,?,-14.5%[11.4 µM]
N#CC1=C(N)SC(N)=C(C#N)C1c1ccnc2ccccc12,?,-11.6%
C=CC(C1=CC(=O)C(OC)=CC1=O)c1ccccc1 (stereo not given),20µM*,-25.2%
CCN1CCCC1CNC(=O)c1ccc(Cc2nc3ccccc3[nH]2)cc1 (stereo not given),·,1.0%
COc1ccccc1-c1cc(-c2ccccc2)nc(SC(C(N)=O)c2ccccc2)c1C#N (stereo not given),15.8µM*,-5.0%
COc1cc(OC)cc(C(=O)NC(=S)NCCc2ccccc2)c1,7.94µM*,3.98µM*
C=CCOc1ccc2cccc(/C=N/NC(=O)c3cc4cc([N+](=O)[O-])ccc4s3)c2c1,10µM*,-0.5%
O=C1C(=O)c2ccccc2C(O)=C1Cc1ccccc1,-8.7%[11.4 µM],-5.9%[11.4 µM]
CCOc1ccc(C(=O)NC(=S)Nc2ccc(NC(=O)CC)cc2)cc1[N+](=O)[O-],·,-18.0%
Cc1ccc(-c2cc(C(=O)N3CCN(c4ccc(F)cc4)CC3)c3ccccc3n2)o1,12.6µM*,-13.8%
CC(C)(C)c1ccc(O)c(/C=N\O)c1,-5.7%,-13.3%
CCc1ccc2c(c1)N(C[C@H](C)CN(C)C)c1ccccc1S2,4.5%[11.4 µM],3.3%[11.4 µM]
CCN(CC)CCCC(C)NC(=O)c1ccc(-n2c(=O)c(=O)[nH]c3ccccc32)cc1 (stereo not given),·,-5.7%
COc1ccc(OC)c(/C=N/N(C)c2ccccc2)c1,-20.4%,-25.7%
CCc1ccc(C(=O)NC(=S)Nc2ccc3c(c2)OCCO3)cc1,·,14.1µM*
CCOc1ccc(S(=O)(=O)N(CC(=O)N/N=C/c2ccc(-c3ccc([N+](=O)[O-])cc3)o2)c2ccccc2)cc1,12.6µM*,-18.6%
COc1cc(C)ccc1OCCOc1cc(C)ccc1Cl,15.8µM*,?
